Test results taken from PubChem BioAssay (Tox21).
Several values for one entry are separate records, joined by “and”; a condition that tells them apart may be missing. Equal values may be shown once. Records with an inconclusive call do not appear. More than one record can exist for a structure, and the calls need not agree. Activity calls are given as the source filed them. Unless noted, calls come from the whole dose curve; as a rule, active = well fitted curve in the direction sought with a large enough effect in the repeat runs; inconclusive = weak or mixed curves; inactive = no such curve, though single readings can be large; an effect the other way counts as inactive or inconclusive.

Key:
[1] = biological target: Acetylcholinesterase (Homo sapiens) (UniProt P22303); assay: Acetylcholinesterase (AChE) small molecule antagonists: fluorescence cell-based qHTS assay (AID 1347398; calls by dose curve; note: nearly all actives have a fitted effect of over 50% in size; note: potency is the fitted concentration of half-maximal effect); conditions: Potency: AChE activity
Chain of Acetylcholinesterase (Homo sapiens) (P22303 whole entry, looked up): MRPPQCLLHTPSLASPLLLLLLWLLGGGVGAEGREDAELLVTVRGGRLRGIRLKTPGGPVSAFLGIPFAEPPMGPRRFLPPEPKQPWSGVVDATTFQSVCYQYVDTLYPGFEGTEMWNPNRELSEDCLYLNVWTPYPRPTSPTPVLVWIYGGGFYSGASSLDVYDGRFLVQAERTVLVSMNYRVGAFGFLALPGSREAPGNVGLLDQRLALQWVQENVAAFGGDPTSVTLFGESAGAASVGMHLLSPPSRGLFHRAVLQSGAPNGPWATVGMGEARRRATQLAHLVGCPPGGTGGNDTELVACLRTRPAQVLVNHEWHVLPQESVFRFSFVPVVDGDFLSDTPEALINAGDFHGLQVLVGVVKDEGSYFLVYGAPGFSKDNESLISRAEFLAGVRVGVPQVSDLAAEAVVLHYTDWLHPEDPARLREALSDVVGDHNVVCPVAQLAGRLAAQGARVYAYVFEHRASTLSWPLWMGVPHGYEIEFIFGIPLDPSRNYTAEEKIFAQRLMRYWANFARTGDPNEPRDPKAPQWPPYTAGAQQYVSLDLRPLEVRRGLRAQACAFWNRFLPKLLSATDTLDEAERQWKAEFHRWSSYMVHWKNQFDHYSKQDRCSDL
How it was run: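 Cellular AChE activity read as thiocholine from acetylthiocholine hydrolysis, detected by Thiolite Green fluorescence at 490/520 nm after 40 min at room temperature. Compounds were pre-incubated 30 min at 37 C on adherent SH-SY5Y cells.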

[2] = biological target: Acetylcholinesterase (Homo sapiens) (UniProt P22303); assay: Acetylcholinesterase (AChE) small molecule antagonists: enzyme-based qHTS assay with human liver microsomes (AID 1347399; calls by dose curve; note: nearly all actives have a fitted effect of over 60% in size); conditions: Potency: qHTS inhibition
How it was run: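 Recombinant human AChE (50 mU/mL in the enzyme mix) and human liver microsomes (0.25 mg/mL final) were preincubated with compound and NADPH (0.25 mg/mL final) for 30 min at 37 C. Acetylthiocholine/DTNB was then added; thiocholine was read colorimetrically after 10 min at room temperature.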

[3] = biological target: Cytochrome P450 2D6 (Homo sapiens) (UniProt P10635); assay: Cytochrome P450 Family 2 Subfamily D Member 6 (CYP2D6) small molecule antagonists: luciferase reporter qHTS assay (AID 1671196); note: nearly all actives have a fitted effect of over 50% in size; note: potency is the fitted concentration of half-maximal effect
Chain of Cytochrome P450 2D6 (Homo sapiens) (P10635 whole entry, looked up): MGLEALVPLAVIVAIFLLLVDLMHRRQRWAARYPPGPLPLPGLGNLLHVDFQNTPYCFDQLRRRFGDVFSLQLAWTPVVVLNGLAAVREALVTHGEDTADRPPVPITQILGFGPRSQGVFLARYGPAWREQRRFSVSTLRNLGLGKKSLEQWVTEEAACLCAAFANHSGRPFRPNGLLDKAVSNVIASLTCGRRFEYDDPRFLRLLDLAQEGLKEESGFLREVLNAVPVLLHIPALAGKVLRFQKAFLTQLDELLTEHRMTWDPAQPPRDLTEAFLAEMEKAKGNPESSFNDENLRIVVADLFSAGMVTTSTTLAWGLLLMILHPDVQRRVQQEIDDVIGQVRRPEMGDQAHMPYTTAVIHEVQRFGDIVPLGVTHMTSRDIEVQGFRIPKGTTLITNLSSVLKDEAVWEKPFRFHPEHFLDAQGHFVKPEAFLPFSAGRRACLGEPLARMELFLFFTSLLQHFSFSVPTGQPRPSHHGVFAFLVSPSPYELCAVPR
How it was run: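 Enzyme and proluciferin substrate were first combined with test chemical for 10 min at room temperature. Adding NADPH regeneration solution started a 1 h reaction, stopped with luciferin detection reagent and read by luminescence 20 min later.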

[4] = biological target: Cytochrome P450 2C19 (Homo sapiens) (UniProt P33261); assay: Cytochrome P450 Family 2 Subfamily C Member 19 (CYP2C19) small molecule antagonists: luciferase reporter qHTS assay (AID 1671197); note: nearly all actives have a fitted effect of over 65% in size; note: potency is the fitted concentration of half-maximal effect
Chain of Cytochrome P450 2C19 (Homo sapiens) (P33261 whole entry, looked up): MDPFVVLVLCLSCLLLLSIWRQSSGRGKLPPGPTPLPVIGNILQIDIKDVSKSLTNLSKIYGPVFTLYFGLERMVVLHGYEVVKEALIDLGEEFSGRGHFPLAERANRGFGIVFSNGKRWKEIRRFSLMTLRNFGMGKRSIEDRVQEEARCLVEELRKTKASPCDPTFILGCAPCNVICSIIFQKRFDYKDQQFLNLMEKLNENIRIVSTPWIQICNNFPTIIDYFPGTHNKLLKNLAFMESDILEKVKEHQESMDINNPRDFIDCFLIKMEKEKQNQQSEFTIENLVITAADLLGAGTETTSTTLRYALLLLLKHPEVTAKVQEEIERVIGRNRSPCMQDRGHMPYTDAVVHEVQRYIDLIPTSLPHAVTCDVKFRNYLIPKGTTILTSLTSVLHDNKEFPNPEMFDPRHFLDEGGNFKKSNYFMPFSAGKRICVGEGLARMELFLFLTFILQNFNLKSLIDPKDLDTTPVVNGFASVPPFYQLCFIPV
How it was run: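 Relative luminescence units recorded 20 min after the detection reagent stopped a 1 h, 37C CYP2C19 reaction on proluciferin substrate, which was started by NADPH regeneration following 10 min room-temperature compound preincubation; ketoconazole positive control.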

[5] = biological target: Cytochrome P450 2C9 (Homo sapiens) (UniProt P11712); assay: Cytochrome P450 Family 2 Subfamily C Member 9 (CYP2C9) small molecule antagonists: luciferase reporter qHTS assay (AID 1671198); note: nearly all actives have a fitted effect of over 50% in size; note: potency is the fitted concentration of half-maximal effect
Chain of Cytochrome P450 2C9 (Homo sapiens) (P11712 whole entry, looked up): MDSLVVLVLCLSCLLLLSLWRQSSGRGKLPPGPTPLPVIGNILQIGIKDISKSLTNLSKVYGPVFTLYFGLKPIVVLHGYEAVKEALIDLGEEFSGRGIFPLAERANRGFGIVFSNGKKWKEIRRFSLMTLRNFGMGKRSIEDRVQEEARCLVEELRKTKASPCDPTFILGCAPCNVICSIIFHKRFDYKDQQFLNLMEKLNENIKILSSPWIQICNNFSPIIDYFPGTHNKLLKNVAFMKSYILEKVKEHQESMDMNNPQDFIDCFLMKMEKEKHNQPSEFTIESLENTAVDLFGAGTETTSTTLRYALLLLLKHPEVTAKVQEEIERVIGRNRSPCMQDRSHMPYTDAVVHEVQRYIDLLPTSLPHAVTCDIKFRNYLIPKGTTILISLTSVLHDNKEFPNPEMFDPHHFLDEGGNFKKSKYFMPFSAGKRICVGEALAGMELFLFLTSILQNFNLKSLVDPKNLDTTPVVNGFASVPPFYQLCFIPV
How it was run: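 Enzyme-substrate mix preincubated with compound 10 min at room temperature; reaction started with NADPH regeneration solution, 1 h 37C. Luminescent luciferin product read after 20 min detection reagent.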

[6] = biological target: Cytochrome P450 1A2 (Homo sapiens) (UniProt P05177); assay: Cytochrome P450 Family 1 Subfamily A Member 2 (CYP1A2) small molecule antagonists: luciferase reporter qHTS assay (AID 1671199); note: nearly all actives have a fitted effect of over 50% in size; note: potency is the fitted concentration of half-maximal effect
Chain of Cytochrome P450 1A2 (Homo sapiens) (P05177 whole entry, looked up): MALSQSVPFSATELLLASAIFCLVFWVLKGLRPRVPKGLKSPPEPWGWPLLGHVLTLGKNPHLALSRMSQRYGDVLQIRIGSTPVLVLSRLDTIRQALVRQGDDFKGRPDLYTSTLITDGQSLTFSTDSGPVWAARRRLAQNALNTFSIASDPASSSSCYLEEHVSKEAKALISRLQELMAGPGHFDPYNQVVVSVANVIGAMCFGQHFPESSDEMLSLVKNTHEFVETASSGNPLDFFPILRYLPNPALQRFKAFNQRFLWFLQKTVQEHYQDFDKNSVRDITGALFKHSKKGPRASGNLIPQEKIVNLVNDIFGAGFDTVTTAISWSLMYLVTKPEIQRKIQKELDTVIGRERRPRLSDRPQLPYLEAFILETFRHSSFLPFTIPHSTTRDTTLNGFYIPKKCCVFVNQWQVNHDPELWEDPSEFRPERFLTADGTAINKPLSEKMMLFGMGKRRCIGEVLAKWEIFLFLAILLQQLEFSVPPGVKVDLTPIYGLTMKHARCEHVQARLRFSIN
How it was run: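 Compounds were incubated with CYP1A2 and a luminogenic proluciferin substrate for 10 min at room temperature before the reaction was started with NADPH regeneration solution. After 1 h, detection reagent was added and light output, proportional to CYP activity, was recorded.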

[7] = biological target: Voltage-gated inwardly rectifying potassium channel KCNH2 (Homo sapiens) (UniProt Q12809); assay: Human Ether-a-go-go-Related Gene (hERG) channel small molecule antagonists: fluorescence cell-based qHTS assay (AID 1671200); note: nearly all actives have a fitted effect of over 50% in size; note: potency is the fitted concentration of half-maximal effect
Chain of Voltage-gated inwardly rectifying potassium channel KCNH2 (Homo sapiens) (Q12809 whole entry, looked up): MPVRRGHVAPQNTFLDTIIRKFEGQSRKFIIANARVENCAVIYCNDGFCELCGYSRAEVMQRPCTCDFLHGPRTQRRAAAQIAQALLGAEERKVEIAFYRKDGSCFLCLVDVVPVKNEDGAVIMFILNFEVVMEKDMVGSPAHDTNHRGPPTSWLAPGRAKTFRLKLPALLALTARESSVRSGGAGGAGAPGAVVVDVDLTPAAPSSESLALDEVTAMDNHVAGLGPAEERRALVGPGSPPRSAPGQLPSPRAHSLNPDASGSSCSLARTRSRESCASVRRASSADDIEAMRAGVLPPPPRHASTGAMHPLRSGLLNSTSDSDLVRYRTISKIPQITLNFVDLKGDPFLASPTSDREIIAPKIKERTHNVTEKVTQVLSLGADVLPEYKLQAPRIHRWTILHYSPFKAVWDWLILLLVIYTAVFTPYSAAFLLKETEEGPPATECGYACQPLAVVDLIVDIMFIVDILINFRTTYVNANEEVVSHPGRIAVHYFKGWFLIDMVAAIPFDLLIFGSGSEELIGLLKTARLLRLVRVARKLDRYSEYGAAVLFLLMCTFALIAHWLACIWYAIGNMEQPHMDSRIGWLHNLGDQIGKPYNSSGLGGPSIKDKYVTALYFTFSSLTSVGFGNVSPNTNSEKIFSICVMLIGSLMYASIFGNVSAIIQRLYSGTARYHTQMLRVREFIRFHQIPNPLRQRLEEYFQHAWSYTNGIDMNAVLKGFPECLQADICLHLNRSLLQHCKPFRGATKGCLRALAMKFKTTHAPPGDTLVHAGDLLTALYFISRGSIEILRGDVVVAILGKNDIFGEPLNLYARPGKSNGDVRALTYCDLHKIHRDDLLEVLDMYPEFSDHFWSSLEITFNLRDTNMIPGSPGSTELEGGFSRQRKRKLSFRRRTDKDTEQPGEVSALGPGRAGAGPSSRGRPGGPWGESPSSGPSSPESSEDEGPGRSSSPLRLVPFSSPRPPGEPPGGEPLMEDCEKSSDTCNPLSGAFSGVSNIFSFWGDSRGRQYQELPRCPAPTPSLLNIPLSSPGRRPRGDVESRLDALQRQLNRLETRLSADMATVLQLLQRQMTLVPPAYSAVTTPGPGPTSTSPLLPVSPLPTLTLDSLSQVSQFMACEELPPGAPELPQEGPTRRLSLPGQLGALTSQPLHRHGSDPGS
How it was run: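 Read-out: thallium influx as a surrogate for potassium, tracked as fluorescence (480 nm ex/540 nm em) every second for 2 min after Stimulus Buffer addition in dye-loaded hERG-U2OS cells.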

[8] = biological target: Cytochrome P450 3A4 (Homo sapiens) (UniProt P08684); assay: Cytochrome P450 Family 3 Subfamily A Member 4 (CYP3A4) small molecule antagonists: luciferase reporter qHTS assay (AID 1671201); note: nearly all actives have a fitted effect of over 50% in size; note: potency is the fitted concentration of half-maximal effect
Chain of Cytochrome P450 3A4 (Homo sapiens) (P08684 whole entry, looked up): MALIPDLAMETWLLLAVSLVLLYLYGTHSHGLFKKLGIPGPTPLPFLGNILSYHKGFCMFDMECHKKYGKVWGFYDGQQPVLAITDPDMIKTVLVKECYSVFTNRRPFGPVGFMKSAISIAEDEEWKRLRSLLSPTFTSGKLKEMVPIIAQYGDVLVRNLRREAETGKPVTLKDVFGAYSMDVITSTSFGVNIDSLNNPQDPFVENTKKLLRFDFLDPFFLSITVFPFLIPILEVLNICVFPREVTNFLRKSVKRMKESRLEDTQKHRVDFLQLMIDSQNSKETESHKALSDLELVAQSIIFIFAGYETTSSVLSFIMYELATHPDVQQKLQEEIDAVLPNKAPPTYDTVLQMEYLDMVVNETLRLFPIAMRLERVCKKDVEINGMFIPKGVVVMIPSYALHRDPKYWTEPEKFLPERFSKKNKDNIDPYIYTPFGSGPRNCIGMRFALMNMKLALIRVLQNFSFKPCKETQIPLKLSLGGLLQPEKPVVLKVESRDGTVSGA
How it was run: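 Luminescent readout (RLU) proportional to CYP3A4 activity, from luciferin generated off a proluciferin substrate. Enzyme–substrate mix plus compound 10 min at room temp, NADPH regeneration 1 h, detection reagent 20 min.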

Measured: Potency

COc1cc(C=O)cc2c1[C@H](COC(N)=O)[C@]1(OC(C)=O)ON2C[C@H]2[C@@H]1N2C(C)=O
inactive: all assays above

CN(C)CCc1c[nH]c2ccc(O)cc12
active: [3] 17.4 µM | [5] 24.6 µM
inactive: all other assays above

C=CC(=O)OCC(COC(=O)C=C)(COC(=O)C=C)COC(=O)C=C
active: [3] 28.3 µM | [4] 17.8 µM | [5] 14.2 µM | [8] 1.26 µM
inactive: all other assays above

Oc1c(Br)c(Br)c(Br)c(Br)c1Br
active: [5] 35.8 µM | [6] 56.8 µM
inactive: all other assays above

Fc1ccc(Oc2ccnc3cc(Cl)cc(Cl)c23)cc1
active: [3] 35.6 µM | [4] 20 µM | [5] 31.7 µM | [6] 0.71 µM | [7] 24.5 µM | [8] 63.3 µM
inactive: [1] | [2]

CCC(C)c1cc([N+](=O)[O-])cc([N+](=O)[O-])c1OC(=O)C=C(C)C (stereo not drawn)
active: [4] 35.6 µM | [5] 35.6 µM | [6] 35.6 µM
not listed: [7]
inactive: all other assays above

CC(=O)c1ccc(-c2ccccc2)cc1
active: [4] 31.7 µM | [5] 15.9 µM | [6] 5.03 µM
inactive: all other assays above

OC(c1ccc(Cl)cc1)(c1ccc(Cl)cc1)C(Cl)(Cl)Cl
inactive: [1] | [2] | [8]
active: [3] 31.7 µM | [4] 0.0564 µM | [5] 5.03 µM | [6] 14.2 µM | [7] 24.5 µM

N#CCc1ccc(Cl)cc1
active: [4] 39.9 µM | [6] 31.7 µM
inactive: all other assays above

CNC(C)Cc1ccc2c(c1)OCO2 (stereo not drawn)
active: [3] 0.491 µM
inactive: all other assays above

Cc1cc(Cl)ccc1O[C@H](C)C(=O)O
inactive: all assays above

CN(C)C1CSSSC1
active: [3] 39.9 µM | [4] 35.6 µM | [5] 28.3 µM | [6] 63.3 µM
inactive: all other assays above

Cc1cc(N=Nc2ccccc2C)ccc1N
inactive: [1] | [2] | [7]
active: [3] 63.3 µM | [4] 5.64 µM and 8.94 µM | [5] 5.03 µM and 5.64 µM | [6] 1.26 µM and 2 µM | [8] 1.59 µM and 7.1 µM

CCCCCCCCCCCCCC[P+](CCCCCC)(CCCCCC)CCCCCC (tested in a mixture with another compound)
inactive: [2]
active: [1] 71 µM | [3] 1.26 µM | [4] 20 µM | [5] 22.5 µM | [6] 22.5 µM | [7] 0.692 µM | [8] 5.03 µM

O=[N+]([O-])c1ccc(Oc2ccc(C(F)(F)F)cc2[N+](=O)[O-])cc1
inactive: [1] | [2] | [8]
active: [3] 22.4 µM | [4] 0.894 µM | [5] 25.2 µM | [6] 31.7 µM | [7] 6.16 µM

C=COCCCl
inactive: all assays above

O=C(O)C1C2CCC(O2)C1C(=O)O (stereo not drawn)
36 µM (active) and inactive: [4]
inactive: all other assays above

CCc1nn(C)c(C(=O)NCc2ccc(C(C)(C)C)cc2)c1Cl
inactive: [1] | [2] | [8]
active: [3] 63.3 µM | [4] 6.33 µM | [5] 17.8 µM | [6] 22.4 µM | [7] 21.9 µM

O=C(CCl)Nc1ccccc1
active: [3] 39.9 µM
not listed: [6] | [8]
inactive: all other assays above

N#CCCSCCC#N
not listed: [6] | [8]
inactive: all other assays above

N#C/C=C/c1ccccc1
active: [6] 35.6 µM
inactive: all other assays above
